Compounds with a hit are over-represented: about 7.3% of the library has one in this group of screens.
FLuc modulator: qHTS profiling assay for firefly luciferase inhibitor/activator using purifed enzyme and Km concentrations of substrates (counterscreen for miR-21 project). AID 588342, 2011. purified FLuc, Km substrates, luminescence inhibition. 6.9% of 360,000 active. Luciferin 4-monooxygenase (Photinus pyralis), P08659. Potency, µM (titrated, usually from 57.5 µM), for the others: at the top dose activity change, negative = inhibition, most hits filed as inhibitors;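 note: plate controls were vehicle for no effect and reference inhibitor for full effect; nearly all actives have a fitted effect of over 55% in size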
Target sequence (P08659 whole entry, looked up): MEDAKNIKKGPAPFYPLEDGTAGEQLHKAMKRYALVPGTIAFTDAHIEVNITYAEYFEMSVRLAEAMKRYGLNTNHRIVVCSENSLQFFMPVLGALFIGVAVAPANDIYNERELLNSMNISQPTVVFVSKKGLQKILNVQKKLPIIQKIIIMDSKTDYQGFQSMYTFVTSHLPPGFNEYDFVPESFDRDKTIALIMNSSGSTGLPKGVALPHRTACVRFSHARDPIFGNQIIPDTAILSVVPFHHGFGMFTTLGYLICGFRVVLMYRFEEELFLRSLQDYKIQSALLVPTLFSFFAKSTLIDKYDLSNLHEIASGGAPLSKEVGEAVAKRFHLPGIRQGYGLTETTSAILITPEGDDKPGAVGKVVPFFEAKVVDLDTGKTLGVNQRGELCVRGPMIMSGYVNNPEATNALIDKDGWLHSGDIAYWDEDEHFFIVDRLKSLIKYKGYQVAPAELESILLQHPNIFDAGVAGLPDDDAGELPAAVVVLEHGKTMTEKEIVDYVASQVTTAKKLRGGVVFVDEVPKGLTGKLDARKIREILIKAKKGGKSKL
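Purified P. pyralis luciferase, 10 nM final, with Km-level 10 uM D-luciferin and 10 uM ATP in 50 mM Tris acetate pH 7.5, 10 mM Mg acetate, 0.01% Tween-20, 0.05% BSA; 6-point qHTS titration about 60 µM downward; luminescence read.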
uPA surface inh: qHTS for Inhibitors of Cell Surface uPA Generation; cell surface uPA generation assay, qHTS; Potency, µM (series often up to 38.3 µM), without a hit: at the top dose activity change, negative = inhibition, actives largely listed as inhibitors; 0.31% of 330,000 active; active = well fitted inhibition curve with a large enough effect; inconclusive = small, poorly fitted or top-dose-only effect; inactive = no such curve, though single readings can be large or run the other way; tested in mouse RAW 264.7 cells; note: % is set by controls: 0 for no effect and ±100 for the full control effect; nearly all actives have a fitted effect of over 55% in size
Rab9 promoter act: qHTS Assay for Rab9 Promoter Activators; Huh7 Rab9 promoter-luciferase reporter, luminescence, 24 h; 2.8% of 320,000 active; Potency, µM (titrated, usually from 9.22 µM), without a hit: top-dose activation, negative = inhibition, usual class: activators; AID 485297, 2010; note: % of control where 0% means no effect; nearly all actives have a fitted effect of over 60% in size
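Measured in stably transfected Huh7 cells bearing a Rab9 promoter–luciferase construct: 24 h compound treatment at 37 °C, followed by luminescence detection.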
ELG1 genotoxic: qHTS screen for small molecules that induce genotoxicity in human embryonic kidney (HEK293T) cells expressing luciferase-tagged ELG1; HEK293T ELG1-luciferase reporter, luminescence, 16 h; Potency, µM (top dose mostly 46 µM), inactives show top-dose activity change, positive = activation, actives largely listed as activators; 1.3% of 330,000 active; note: % of control where 0% means no effect; nearly all actives have a fitted effect of over 60% in size
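After overnight (16 hr) compound treatment at 37 °C, ELG1-luciferase HEK293T cells were lysed with ONE-Glo; luminescence quantified 30 min later at room temperature.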
SMN2 splice enh: qHTS Assay for Enhancers of SMN2 Splice Variant Expression; Potency, µM (top dose mostly 46.1 µM), without a hit: at the highest dose activity change, positive = activation, most hits filed as activators; 2.8% of 210,000 active; HEK293 SMN2-luciferase splicing reporter, luminescence, 30-36 h; AID 1458, 2008; note: % of control where 0% means no effect; nearly all actives have a fitted effect of over 55% in size
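qHTS luciferase splicing reporter: luminescence rises when SMN2 exon 7 is included in transfected HEK293 cells. Compound exposure lasted 30-36 h at 37C, with 4.5 mM final sodium butyrate as control, followed by a ONE-Glo read.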
NPC1 promoter act: qHTS Assay for NPC1 Promoter Activators | AID 485313, 2010 | Huh7 NPC1 promoter luciferase reporter, 24 h | 2.4% of 320,000 active | Potency, µM (series often up to 9.22 µM), without a hit: top-dose activation, most hits filed as activators; note: % of control where 0% means no effect; nearly all actives have a fitted effect of over 60% in size
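Quantitative HTS used a cell-based reporter: Huh7 cells stably bearing the NPC1 promoter upstream of luciferase were treated with compounds for 24 h, and promoter activation was read as luminescence.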
Active calls of the source: *; ? = inconclusive; nt = no result given; [ ] = another dose, or the depositor's remark. Unless noted, calls come from the whole dose curve; as a rule, active = well fitted curve in the direction sought with a large enough effect; inconclusive = small, poorly fitted or top-dose-only effect, or another doubt; inactive = no such curve, though single readings can be large; an effect the other way counts as inactive or inconclusive. Potency is the fitted concentration of half-maximal effect.

SMILES	FLuc modulator	uPA surface inh	Rab9 promoter act	ELG1 genotoxic	SMN2 splice enh	NPC1 promoter act
CC1CCCN(S(=O)(=O)c2cc3c(cc2Cl)NC(=O)CO3)C1 (centres undefined)	-4.1%	nt	nt	nt	nt	nt
COc1ccc(OC)c(NC(=O)CS(=O)(=O)Cc2nc(-c3ccc(C)cc3)oc2C)c1	-13.0%	nt	nt	nt	4.2%	nt
CCC(CC)c1nn2c(=O)cc(COc3ccc(NC(=O)c4ccc(C)cc4)cc3)nc2s1	2.5%	nt	nt	nt	7.2%	nt
O=C(NCCOc1ccccc1F)c1cc(F)c(F)cc1Cl	3.01µM*	3.8%	1.41µM*	?	2µM*	0.708µM*
Cc1cccc(NC(=O)Nc2ccc(C)c(C)c2)n1	2.13µM*	0.5%	?	?	?	?
CCOc1ccc(S(=O)(=O)N/N=C2/CC(c3ccccc3)Oc3ccccc32)cc1 (centres undefined)	21.3µM*	3.5%	-0.4%	8.1%	?	1.8%
Cc1ccc(C)c(S(=O)(=O)NC(C)C(=O)Nc2ccc(-c3nc4ccccc4s3)cc2)c1 (centres undefined)	7.57µM*	-1.0%	3.16µM*	?	5.3%	3.55µM*
COc1ccc(CC(=O)NNC(=O)c2cccnc2)cc1OC	5.2%	17.2%	-6.1%	-1.1%	7.2%	-3.5%
CSCc1ccc(C(=O)NCc2ccccc2)cc1	26.9µM*	-1.8%	-3.1%	2.6%	15.9%	8.5%
CCC(=O)Nc1ccc(NC(=O)c2ccco2)c(OC)c1	1.7%[2.3 µM]	1.0%	?	?	40.0%	23.7%
Cc1ccc(S(=O)(=O)N(C)CC(=O)N2CCCCCCC2)cc1	1.0%	4.4%	-0.3%	2.2%	nt	-1.9%
N=C1/C(=C\c2ccc(SCc3ccco3)o2)C(=O)N=C2SC=NN12	8.49µM*	-7.0%	21.5%	5.9%	1.1%	-0.8%
COC(=O)Cn1c(=NC(=O)C2CC2)sc2c(C)cc(C)cc21	nt	-2.9%	nt	nt	nt	nt
COc1cccc2sc(NC(=O)c3ccc4c(c3)OCCO4)nc12	0.953µM*	nt	nt	nt	nt	nt
C(=N\n1cnnc1)/c1ccc(-c2ccccc2)cc1	?	2.2%	2.0%	2.7%	-13.7%	2.6%
Cc1ccccc1-c1nnn(CC(=O)Nc2sc3c(c2C#N)CCC(C(C)(C)C)C3)n1 (centres undefined)	?	nt	nt	nt	-0.6%	nt
CC(=O)Cc1nsc(NC(=O)c2ccc(-c3ccc(F)cc3)o2)n1	6.01µM*	-6.3%	15.7%	1.5%	2.3%	-2.0%
CC(C)(C)C1CCc2c(sc(NC(=O)c3ccncc3)c2C(=O)Nc2ccccc2Cl)C1 (centres undefined)	?	nt	nt	nt	-15.3%	nt
COc1cc(OC)c(NC(=O)c2ccc3c(Cl)c4c(nc3c2)CCCC4)cc1Cl	-1.4%	nt	nt	nt	-4.0%	nt
Cc1c(-c2ncn[nH]2)sc(C#N)c1-c1ccccc1	19µM*	-4.8%	-3.3%	1.9%	-17.7%	7.9%
O=C(CSc1nc2ccccc2s1)Nc1ccc(N2CCOCC2)c(Cl)c1	?	-1.3%	0.7%	6.9%	-7.1%	0.1%
COC(=O)CSc1nnc(SCc2ccc(OC)cc2)s1	23.9µM*	-4.8%	-10.7%	-0.2%	0.7%	0.1%
CCOc1ccc(NC(=O)c2ccc3nccnc3c2)cc1	16.9µM*	0.9%	?	?	-26.4%	21.0%
O=C(O)c1ccc(S(=O)(=O)c2ccc(Sc3ccc(C(=O)O)c(C(=O)O)c3)cc2)cc1	10.7µM*	1.0%	-7.5%	0.0%	12.9%	-6.6%
O=C(Cc1ccc(-c2ccccc2)cc1)Nc1ccccn1	?	3.3%	16.1%	?	nt	24.0%
SMILES	FLuc modulator	uPA surface inh	Rab9 promoter act	ELG1 genotoxic	SMN2 splice enh	NPC1 promoter act
COCCCNC(=O)c1ccc(Cn2c(SCc3cccc(C)c3)nc3cccnc32)cc1	10.7µM*	nt	nt	nt	nt	nt
Cc1ccc(NC(=O)Cn2cc3c(n2)CCCCC3)cc1	-6.4%	nt	nt	nt	8.2%	nt
O=C(Nc1ccccc1Cl)c1ccc(COc2ccc3c(c2)CCC3)cc1	-13.9%	2.3%	?	?	6.31µM*	?
Cc1ccc(C(=O)Nc2ccc(Cl)cc2C)c(Cl)c1	1.69µM*	?	3.16µM*	2.91µM*	10µM*	0.891µM*
O[C@@H]1[C@@H]2c3cc4c(cc3CN3CCC(=C[C@@H]1O)[C@H]23)OCO4	nt	nt	nt	nt	-94.2%[20.6 µM]	nt
CCC(Sc1ncnc2sc3c(c12)CCCC3)C(=O)OCC(C)C (centres undefined)	4.2%	nt	nt	nt	-15.3%	nt
COc1ccc(/C=C/C(=O)c2ccc(Cl)cc2)c(OC)c1	2.13µM*	-0.7%	2.3%	?	-20.1%	15.7%
COc1ccc2c(c1)c1c(c(=O)n(-c3ccc(C)cc3)c(=O)n1CC(=O)NCc1ccc(C)cc1)n2C	-0.9%	nt	nt	nt	nt	nt
O=C(c1ccc(Cl)cc1)N1CCn2c1nc1ccccc12	?	6.4%	?	9.4%	?	18.9%
COc1ccc(-c2csc(NC(C)=O)n2)cc1OC	-11.4%[2.3 µM]	-4.2%	1.5%	15.4%	12.5%	4.8%
C/C(=N\NC(=O)c1ccc([N+](=O)[O-])cc1Cl)c1ccccc1	?	0.5%	3.55µM*	?	nt	?
O=C(Nc1ccc2c(c1)CCC2)c1cnc(Cl)c(Cl)c1	3.01µM*	-8.6%	29.7%	?	?	2.7%
COC(=O)c1cc(S(=O)(=O)N2CCCCC2)c[nH]1	-0.8%	5.9%	-4.3%	0.2%[9.26 µM]	nt	-1.2%
CC(C)(C)C(=O)NC1(C(F)(F)F)NC(=O)N(c2ccc(F)cc2)C1=O (centres undefined)	0.3%	8.1%	-1.9%	0.2%	17.5%	-0.9%
Cc1ccc(C(=O)O)cc1S(=O)(=O)N1CCC(C(=O)O)CC1	1.1%	nt	-0.3%	-0.7%	11.2µM*	-0.2%
CCCCC(=O)Nc1ccc2c(c1)nc1n2CCSC1	23.9µM*	-4.5%	3.55µM*	7.31µM*	?	3.55µM*
Cc1cccc(Oc2nc3c(c(=O)n(C)c(=O)n3C)n2C)c1C	3.4%	nt	nt	nt	-1.1%	nt
CCCc1ccc(OCc2ccc(C(=O)NN)o2)c(OC)c1	-16.0%	-0.6%	?	12.3%	nt	2.24µM*
COc1ccc(Nc2nnc(SCC(=O)N3CCCC3)s2)cc1	16.9µM*	-13.3%	1.3%	0.2%	8.1%	11.3%
CCc1ccc(NC(=O)CN2C(=O)c3ccccc3Sc3ccc(C(=O)N4CCCC4)cc32)cc1	-13.6%	nt	nt	nt	nt	nt
COc1cc(OC)cc(C(=O)N[C@H](C(=O)OCC(=O)Nc2cccc(F)c2)C(C)C)c1	0.6%	-18.5%	-6.1%	-4.3%	-10.8%	-0.2%
O=C(NCCCSc1ccccc1)c1cnc(Cl)c(Cl)c1	-9.8%	3.5%	-0.4%	-2.3%	nt	-9.6%
COc1cccc(-c2csc(NC3OC(=O)c4c3ccc(OC)c4OC)n2)c1 (centres undefined)	?	-6.5%	?	14.9%	nt	29.0%

Screening results deposited in PubChem by National Center for Advancing Translational Sciences (NCATS).
